# Screening results: PubChem BioAssay, National Center for Advancing Translational Sciences (NCATS)
# HepG2 tox = qHTS for Inhibitors of TGF-b: Cytotox Counterscreen | HepG2 CAGA-GFP viability, ATP luminescence, 18 h | Potency, µM (highest dose often 46.1 µM), for inactives: at the highest dose activity change, negative = cytotoxicity, usual class: cytotoxic | hit rate 0.76% among 410,000
#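 CellTiter-Glo luminescence gave cytotoxicity after 18 hours at 37 degrees C. The cells were HepG2 CAGA-GFP in 1% FBS DMEM, stimulated with 500 pg/mL TGF-beta after compound addition. %Activity was normalised to no-cell wells (complete cell-killing) and DMSO (no toxicity), and curves were fitted and classified.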
# ATXN viability = Viability Counterscreen for Primary qHTS for Inhibitors of ATXN expression; S2 cells (HEK-293 line with an ATXN2-luciferase reporter) viability, CellTiter-Fluor protease fluorescence, 24 h; hit rate 0.49% among 400,000; Potency, µM (doses to about 56.7 µM), most hits filed as cytotoxic; further: nearly all actives have a fitted effect of over 40% in size
# TGFb SMAD3 inh = qHTS for Inhibitors of TGF-b | HepG2 CAGA-GFP TGF-b/SMAD3 reporter, GFP fluorescence, 18 h; TGF-beta stimulated, 500 pg/mL final | Potency, µM (doses to about 46.1 µM), inactives show at the highest dose activity, negative = inhibition, hits mostly inhibitors | AID 588855, 2011 | hit rate 1.2% among 410,000; further: on the % scale 0 is the no-effect control and ±100 the full control effect; nearly all actives have a fitted effect of over 65% in size
#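 Cell-based qHTS in HEPG2 carrying a CAGA-GFP Smad reporter; compounds added before 500 pg/mL final TGF-beta, 18 h incubation at 37 degrees C, GFP fluorescence quantified per cell by imaging cytometry.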
# ATXN2 expr inh = Primary qHTS for Inhibitors of ATXN expression; hit rate 0.72% among 360,000; Potency, µM (titrated, usually from 57 µM), inactives show top-dose activity change, negative = inhibition, hits mostly inhibitors; HEK-293 ATXN2-luciferase reporter, luminescence, 24 h; further: on the % scale 0 is the no-effect control and ±100 the full control effect; nearly all actives have a fitted effect of over 55% in size
#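 ATXN2-luciferase reporter cells (luciferase flanked by upstream and downstream ATXN2 gene portions) were treated 24 h at 37 °C with compounds at up to 57 uM. SteadyGlo luminescence gave expression; GF-AFC fluorescence gave viability.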
# * = called active by the depositor; i = inactive; ? = inconclusive; / = no result given; ! = repeats disagree; [ ] = remark or other dose. This is a sample that favours compounds with a hit; in the whole collection about 2.3% have one here. The call rests on the fitted dose curve; in most records, active means well fitted curve in the direction sought with a large enough effect; inconclusive means small, poorly fitted or top-dose-only effect, or another doubt; inactive means no such curve, though single readings can be large; an effect the other way counts as inactive or inconclusive. Potency means the concentration at half of the fitted maximal effect.
SMILES,HepG2 tox,ATXN viability,TGFb SMAD3 inh,ATXN2 expr inh
N[C@@H](C(=O)N[C@@H]1C(=O)N2C(C(=O)O)=C(CSc3cn[nH]n3)CS[C@H]12)c1ccc(O)cc1,/,i,/,/
c1ccc(Cn2sc(=Nc3ccccc3)nc2-c2ccccc2)cc1,-21%,/,-3%,/
OCC1OC(Oc2cccc3ccccc23)C(O)C(O)C1O (centres undefined),13%,i,-1%,4%
N#Cc1nc(NCC(F)F)nc(Nc2cc(F)cc(F)c2)n1,-79%,?,16µM*,11µM*
CCc1ccccc1NC(=O)Cn1c2ncccc2c(=O)n1-c1ccccc1,-7%,i,14%,-29%
Cc1ccc2nc(Cl)c3nnnn3c2c1,6.3µM*,?,?,?
Cc1ccn2c(Nc3c(C)cccc3C)c(-c3ccc(Cl)s3)nc2c1,-23%,?,?,-16%
O=[N+]([O-])c1ccc(O/N=[N+](\[O-])N2CCCC2)c([N+](=O)[O-])c1,-82%,/,?,/
CCc1nc2c(OCC3CCCCC3)cccn2c1N(C)C(=O)c1ccc(C)cc1,-41%,28µM*,?,-6%
Cc1noc(C)c1CSc1nc2ccccc2nc1NS(=O)(=O)c1ccc(Cl)cc1,-46%,i,7.9µM*,-26%
Cc1sc2cc3c(c(C(=O)c4ccccc4)[n+]2c1C)-c1cccc2cccc-3c12,-2%,?,?,11µM*
CCC(=O)OCCNc1cc(Sc2nc3ccccc3[nH]2)c2nonc2c1[N+](=O)[O-],-70%,28µM*,-27%,28µM*
CC(=O)Oc1ccccc1N(C(C)=O)S(=O)(=O)c1ccc2ccccc2c1,-10%,i,-12%,-18%
Cn1cc(/C=C/c2ccnc3ccccc23)c2ccccc21,-59%,/,?,/
COc1ccc(C(CCNCc2ccc(OC)c(OC)c2)c2ccc(F)cc2)cc1 (centres undefined),-24%,i,0%,-1%
COc1cc2c(cc1OC)C(=O)CC2,/,i,/,21%
CCCS(=O)(=O)NCc1c(C)ncc2c1CCN(C(=O)c1ccc(Cl)cc1)C2,/,i,/,/
Cc1ccc(NC(=O)COc2ccccc2C(N)=O)cc1S(=O)(=O)N1CCCCCC1,-18%,15µM*,?,?
CC(C)(C)n1ncc2c(=O)n(Cc3ccc(-c4ccccc4C#N)cc3)cnc21,3%,/,-2%,/
N#C/C(=C1\SCC(c2ccccc2Cl)S1)n1ccnc1 (centres undefined),/,i,/,-4%
CCOC(=O)/C=C(\C)Sc1cc(=O)oc2ccccc12,-31%,i,-5%,3%
CCc1cccc(NC(=O)C(Cc2ccccc2)NS(=O)(=O)c2ccc3c(c2)c(=O)n(C)c(=O)n3C)c1 (centres undefined),-31%,i,4.5µM*,-32%
O=C1N/C(=N\N=C\c2ccc3ncccc3c2)SC1Cc1ccc(SC(F)F)cc1 (centres undefined),-17%,i,48%,14%
COc1ccc(/C(C)=N/Nc2nncc3ccccc23)cc1,-5%,i,?,85%
O=C(Nc1ccc(OC(F)F)c(Cl)c1)C(c1ccccc1)c1ccccc1,20µM*,i,22µM*,?
SMILES,HepG2 tox,ATXN viability,TGFb SMAD3 inh,ATXN2 expr inh
O=C(N[C@@H]1C/C=C\C[C@H](CC(=O)N(CCO)Cc2ccccc2)C(=O)NC[C@@H](c2ccccc2)OC1=O)OCC1c2ccccc2-c2ccccc21,-66%,?,7.9µM*,0%
CCC(=O)N1CCN(c2ccc(NC(=O)c3ccc([N+](=O)[O-])o3)cc2)CC1,-45%,i,?,23%
CC(=O)c1nnn(-c2nc(C#N)nc(N3CCOCC3)n2)c1C,20%,/,8%,/
Cc1ccc2[nH]cc(C(O)c3c[nH]c4ccc(C)cc34)c2c1,10%,/,10µM*,/
CCC1CN(C(=O)N2CCC(C(=O)N3CCN(c4cc(C)ccc4C)CC3)CC2)c2ccccc2O1 (centres undefined),-73%,/,10µM*,/
CCN(CC)c1ccc(/C=N/Nc2nc3ccccc3[nH]2)cc1,-2%,5.6µM*,3%,/
O/N=C(/C[n+]1ccsc1)c1ccc(I)cc1,-4%,/,-3%,/
COc1cccc(CCN2CCC(CNS(=O)(=O)c3cc(-c4cc(C)no4)ccc3OC)CC2)c1,-43%,i,?,?
COc1c(Cl)cnn(-c2ccc(C)cc2)c1=O,8%,i,-3%,2%
CCOC(=O)N1CCc2c(sc(NCc3ccc(OCC)cc3)c2C(=O)Nc2ccc(OC)cc2OC)C1,2%,i,?,13µM*
COC(=O)c1cccc(C(=O)N2CCc3c(cnc(C)c3CNC(=O)c3ccsc3)C2)c1,/,i,/,/
Cc1ccccc1NC(=O)c1ccccc1OCC(=O)Nc1ccc(Br)cc1,-2%,/,?,/
CN[C@H](CC(C)C)C(=O)N[C@H]1C(=O)N[C@@H](CC(N)=O)C(=O)N[C@H]2C(=O)N[C@H]3C(=O)N[C@H](C(=O)N[C@@H](C(=O)O)c4cc(O)cc(O)c4-c4cc3ccc4O)[C@H](O)c3ccc(c(Cl)c3)Oc3cc2cc(c3O[C@@H]2O[C@H](CO)[C@@H](O)[C@H](O)[C@H]2O[C@H]2C[C@](C)(N)C(O)[C@H](C)O2)Oc2ccc(cc2Cl)[C@H]1O (some centres undefined),/,i,/,/
O=S(=O)(NCC(c1ccccc1)N1CCNCC1)c1ccc(Cl)cc1 (centres undefined),-101%,?,13µM*,?
CCN(CC)CCCCNc1ncc2cc(-c3cc(OC)cc(OC)c3)c(NC(=O)NC(C)(C)C)nc2n1,14µM*,8.9µM*,?,?
Cc1ccc2[nH]cc(C(=O)CCl)c2c1,-105%,?,?,?
Cn1c(=O)c(C#N)c(-c2ccc(F)cc2)c2cc(C(=O)c3cc(Cl)cc(Cl)c3O)cnc21,-45%,i,18µM*,?
CC(C)c1ccc(S(=O)(=O)c2cc3cc(Br)ccc3oc2=O)cc1,5%,i,-20%,20µM*
CCC(C=C[C@@H]1OC(=O)C=C[C@H]1C)=C[C@H](C)CC=CC(C)=C[C@@H](C)C(=O)[C@@H](C)[C@H](O)[C@@H](C)CC(C)=CC(=O)O,/,/,/,0.13µM*
CCSc1nc2ccccc2n1C(=O)/C=C\c1ccc(OC)c(OC)c1,-3%,?,-27%,13µM*
Fc1ccc(/C=C2\CCCC3=C2Nc2ncnn2C3c2ccc(F)cc2)cc1 (centres undefined),-98%,18µM*,?,25µM*
COc1ccc(-c2nc(-c3ccccn3)no2)cc1,3.5µM*,i,-1%,?
O=C(N/N=C/c1cc([N+](=O)[O-])ccc1O)c1cc(-c2ccccc2)nc2ccccc12,-1%,?,-17%,10µM*
CCc1ccc(CN(Cc2ccco2)c2cnc(S(C)(=O)=O)nc2C(=O)Nc2ccccc2Cl)cc1,-24%,i,7.9µM*,16%
